# An excerpt weighted towards active compounds, which were near 3.7% of everything screened.
# PLK1 PBD block: inhibitors of human PLK1 polo-box domain binding; AID 720504; P53350; Potency, µM, for inactives: max response, negative = inhibition, actives largely listed as inhibitors; Plk1 PBD binding of FITC phosphopeptide, fluorescence polarization; 360,000 compounds, 2.8% hits; note: potency is the fitted concentration of half-maximal effect; series mostly up to about 57 µM; % is set by controls: 0 for no effect and ±100 for the full control effect; nearly all actives have a fitted effect of over 65% in size
# WRN inhibitor: WRN helicase (human) inhibition; Q14191; WRN helicase unwinding, fluorescent forked duplex, kinetic; Potency, µM (series often up to 114 µM), for inactives: at the highest dose activity change, negative = inhibition, usual class: inhibitors; 360,000 compounds, 0.46% hits; AID 651768; note: potency is the fitted concentration of half-maximal effect; % is set by controls: 0 for no effect and ±100 for the full control effect; nearly all actives have a fitted effect of over 55% in size
#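 WRN at 20 nM final was preincubated with compound for 15 min at room temperature; reaction started with 100 nM forked duplex oligonucleotide carrying fluorophore and quencher plus 2 mM ATP (final). Unwinding followed kinetically by red fluorescence (ex 525/em 598 nm).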
# FEN1 inhibitor: human FEN1 inhibition | P39748 | Recombinant FEN1 flap cleavage, fluorescence, 15 min | Potency, µM (highest dose often 114 µM), without a hit: at the highest dose activity change, negative = inhibition, hits mostly inhibitors | 390,000 compounds, 0.35% hits; note: potency is the fitted concentration of half-maximal effect; % is set by controls: 0 for no effect and ±100 for the full control effect; nearly all actives have a fitted effect of over 65% in size
# Target sequence (P39748 whole entry, looked up): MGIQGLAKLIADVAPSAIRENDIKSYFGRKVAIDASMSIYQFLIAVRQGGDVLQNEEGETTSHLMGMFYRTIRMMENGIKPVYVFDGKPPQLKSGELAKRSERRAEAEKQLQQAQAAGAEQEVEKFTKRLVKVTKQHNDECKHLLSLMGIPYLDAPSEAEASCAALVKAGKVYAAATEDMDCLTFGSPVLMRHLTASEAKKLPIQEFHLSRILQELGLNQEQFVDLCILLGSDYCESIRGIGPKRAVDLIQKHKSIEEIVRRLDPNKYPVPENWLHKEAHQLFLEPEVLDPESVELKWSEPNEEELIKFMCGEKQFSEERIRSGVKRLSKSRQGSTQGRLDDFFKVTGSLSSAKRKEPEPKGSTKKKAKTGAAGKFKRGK
#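 FEN1 at 10 nM preincubated with compounds 15 min at room temperature, then flap DNA substrate added at 50 nM final. Signal read at 0 and 15 min; concentration-response fitted with four-parameter Hill equation.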
# TCR activator: T cell receptor activation; primary human leukocytes, anti-CD3, IL-2 HTRF, 48 h; Potency, µM (doses to about 9.22 µM), inactives show at the highest dose activation of IL-2 secretion, most hits filed as activators; 330,000 tested, under 10 active; AID 504894; note: % of control where 0% means no effect
#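 IL-2 release read by HTRF sandwich (Eu cryptate donor, d2 acceptor, 665 nm emission) after 48 hr exposure of primary human leukocytes to compound together with anti-CD3 beads in the absence of co-stimulatory signals.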
# PI5P4Ka inh: PI5P4K alpha (human) kinase inhibition; P48426; PI5P4Kalpha enzyme, ADP-Glo luminescence, 60 min; hits give low values; max response, %; 330,000 compounds, 1.2% hits; AID 652105; active = max response of -50% or lower; inconclusive = between -30% and -50%; inactive = -30% or higher; note: value at the top dose of about 77 µM; % is set by controls: 0 for no effect and ±100 for the full control effect
# Target sequence (P48426 whole entry, looked up): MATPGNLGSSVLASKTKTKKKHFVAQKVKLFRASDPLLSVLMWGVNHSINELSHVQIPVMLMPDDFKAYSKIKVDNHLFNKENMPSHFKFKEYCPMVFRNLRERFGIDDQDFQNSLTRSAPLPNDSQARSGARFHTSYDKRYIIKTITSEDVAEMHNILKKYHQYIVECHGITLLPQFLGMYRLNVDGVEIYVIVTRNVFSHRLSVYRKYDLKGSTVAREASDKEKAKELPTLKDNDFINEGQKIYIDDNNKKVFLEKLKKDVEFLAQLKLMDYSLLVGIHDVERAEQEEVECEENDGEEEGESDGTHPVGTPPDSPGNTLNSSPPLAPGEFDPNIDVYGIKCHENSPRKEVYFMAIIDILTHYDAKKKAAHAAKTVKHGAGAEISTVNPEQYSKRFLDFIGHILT
#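 Quantitative HTS of the MLSMR library against PI5P4Kalpha with substrate. ATP added last at 5 microM final; room temperature, 60 minutes. Remaining ATP depleted, ADP converted and read as luminescence.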
# VDR inhibitor: blocks the human vitamin D receptor. 400,000 compounds, 0.93% hits. P11473. AID 504847. VDR-SRC2-3 peptide fluorescence polarization, 2 h. Potency, µM, for the others: max response, negative = inhibition, actives largely listed as inhibitors; note: potency is the fitted concentration of half-maximal effect; % is set by controls: 0 for no effect and ±100 for the full control effect
#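 After 23 nl compound addition and a short centrifugation, plates sat for 2 hours at ambient temperature; polarization of fluorescence then indicated loss of VDR binding to peptide SRC2-3.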
# VDR inh confirm: confirmation of human vitamin D receptor inhibitors; shares compounds with VDR inhibitor; VDR-coactivator inhibition assay, qHTS confirmation; Potency, µM, actives largely listed as inhibitors; 840 compounds, 89% hits; AID 602199; note: potency is the fitted concentration of half-maximal effect
# VDR FP fluor: confirmation of human VDR-coactivator binding inhibitors, fluorescein label | shares compounds with VDR inhibitor | AID 602200 | Potency, µM (highest dose often 57.1 µM), for the others: at the highest dose activity change, negative = inhibition, actives largely listed as inhibitors | 840 compounds, 48% hits | VDR-coactivator binding, fluorescein fluorescence polarization; note: potency is the fitted concentration of half-maximal effect
# VDR bla: inhibits human VDR in beta-lactamase reporter cells; VDR beta-lactamase reporter cells, FRET ratio; cells co-treated with VDR agonist LG190178; shares compounds with VDR inhibitor; 840 compounds, 23% hits; Potency, µM (titrated, usually from 46.1 µM), without a hit: at the highest dose activity change, negative = inhibition, usual class: inhibitors; note: potency is the fitted concentration of half-maximal effect; % is set by controls: 0 for no effect and ±100 for the full control effect
# VDR cytotox: cell toxicity, VDR inhibitor hit counter-screen; shares compounds with VDR inhibitor; cytotoxicity counter-screen, cell viability, qHTS; Potency, µM (titrated, usually from 48.3 µM), for inactives: at the top dose activity change, negative = cytotoxicity, actives largely listed as cytotoxic; 840 compounds, 18% hits; AID 602204;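 note: potency is the fitted concentration of half-maximal effect; plate controls were DMSO for no effect and high-concentration cycloheximide for full effect; nearly all actives have a fitted effect of over 75% in size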
# * hit, by the source's call; ? = inconclusive; / = not tested or not shown; [ ] = dose if it differs, or a comment. Unless noted, calls come from the whole dose curve; as a rule, active = well fitted curve in the direction sought with a large enough effect; inconclusive = small, poorly fitted or top-dose-only effect, or another doubt; inactive = no such curve, though single readings can be large; an effect the other way counts as inactive or inconclusive.
SMILES,PLK1 PBD block,WRN inhibitor,FEN1 inhibitor,TCR activator,PI5P4Ka inh,VDR inhibitor,VDR inh confirm,VDR FP fluor,VDR bla,VDR cytotox
CCC(C)n1c(OC)nc2c1c(=O)n(C)c(=O)n2C (stereo unspecified),2.7µM*,?,-2%,9%,-29,?,/,/,/,/
COc1cccc2nccc(/C=C/c3ccc(N(C)C)cc3)c12,/,/,-16%,/,/,/,/,/,/,/
COc1ccc(OC)c(/C=C/C(=O)c2ccc(Cl)cc2)c1,-2%,-8%,-25%,2%,/,45µM*,18*,22µM*,?,3%
C1=Cc2ccccc2/C1=C\c1ccc(/C=C2\C=Cc3ccccc32)cc1,/,/,14%,/,/,/,/,/,/,/
CCCc1cc(=O)[nH]c(SCc2nc(-c3ccccc3)no2)n1,/,/,-6%,/,/,5%,/,/,/,/
Cc1ccc(C(NC(=O)N2CCN(C)CC2)C(Cl)Cl)cc1F (stereo unspecified),-15%,1%,7%,11%,1,?,/,/,/,/
COc1ccc2nc(-c3cccc(N)c3)[nH]c2c1,-4%,-29%,-25%,5%[46.1 µM],-17,-4%,/,/,/,/
COc1cc(-c2cc(C(=O)Nc3cc(S(=O)(=O)N4CCOCC4)ccc3O)c3ccccc3n2)cc(OC)c1OC,17µM*,?,-11%,-2%,?,?,?,32µM*,1%,29%
NS(=O)(=O)c1ccc(NC2=CC(=O)C(=O)c3ccccc32)cc1,27µM*,?,-34%,1%,-28,?,14*,7.9µM*,?,?
C#CCOc1c(Cl)cc(/C=C2/C(=O)ON=C2C)cc1OCC,6µM*,-7%,-20%,-6%,-10,?,7.9*,7.9µM*,-4%,10%
CCc1ccc(/C=C/C(=O)c2ccc(S(=O)(=O)N(C)C)cc2)cc1,-9%,-8%,-6%,-5%[46.1 µM],5,?,?,6.3µM*,33%,?
Cc1ccc2c(c1)C(=O)C(=O)N2Cc1ccc(C(F)(F)F)cc1,?,-3%,8%,0%,-27,25µM*,17*,10µM*,-9%,?
O=C(c1cccc(-n2cccc2)c1)N1CCN(S(=O)(=O)c2c(F)cccc2F)CC1,-13%,?,-13%,5%,-28,8%,/,/,/,/
O=C(Nc1cccc(C(F)(F)F)c1)c1ccc2snnc2c1,/,/,18%,/,/,7%,/,/,/,/
CCOC(=O)CCS(=O)(=O)c1nc(-c2ccccc2)cc(C(F)(F)F)n1,?,?,6%,-3%,9,45µM*,6*,10µM*,?,?
CC(C)CN1C(=O)/C(=C(/C#N)C(=O)NC2CCCCC2)c2ccccc21,?,2%[57.1 µM],-3%,-2%,0,?,2.8*,2.8µM*,6%,-3%
c1ccc(-c2nnnn2-c2ccccc2)cc1,-7%,3%,-1%,1%,-3,-27%,/,/,/,/
COc1ccc(/C=C2/C(=O)ON=C2c2ccccc2)cc1OC,1.9µM*,?,-8%,-8%,-59*,40µM*,21*,?,-3%,-7%
O=C(/C=C/c1cccc(Cl)c1)c1nc2ccccc2[nH]1,?,?,-15%,0%,-26,45µM*,8.4*,?,?,?
COc1ccc(OC)c(-c2c3cc(O)c(=O)cc-3oc3cc(O)c(O)cc23)c1,2.1µM*,79µM*,13µM*,5%[46.1 µM],-101*,25µM*,24*,?,-24%,?
Cc1cc(Cn2nnnc2-c2ccncc2)cc(C)c1O,38µM*,11%,17%,-4%,4,4%,/,/,/,/
COc1ccc(N(CC(=O)NC(C)c2ccccc2)S(=O)(=O)c2c(C)nn(C)c2C)cc1 (stereo unspecified),/,/,8%,/,/,-3%,/,/,/,/
O=C(Cc1cccc(F)c1)NO,/,/,8%,/,/,/,/,/,/,/
Nc1ccc(/C=C/c2nccc3ccccc23)cc1,/,/,-22%,/,/,/,/,/,/,/
CNC(=O)CSc1nc2sccc2c(=O)n1-c1ccccc1,-7%,-5%,-2%,-20%,?,-9%,/,/,/,/
SMILES,PLK1 PBD block,WRN inhibitor,FEN1 inhibitor,TCR activator,PI5P4Ka inh,VDR inhibitor,VDR inh confirm,VDR FP fluor,VDR bla,VDR cytotox
COCC(=O)Nc1nnc(C2CCCCC2)s1,-23%,9%,6%,-1%,-8,-5%,/,/,/,/
CCOc1cc(/C=C\[N+](=O)[O-])ccc1OCC(=O)N1CCOCC1,21µM*,-31%,-4%,-3%,-18,28µM*,27*,?,?,?
CCCOc1ccc(Cl)cc1/C=C1/C(=O)ON=C1C,2.4µM*,-28%,-5%,3%,-9,25µM*,11*,3.5µM*,13%,?
O=C(/C=C/c1cccc([N+](=O)[O-])c1)c1ccc2c(c1)OCCO2,-24%,-1%,9%,-11%,7,?,13*,13µM*,?,?
COc1ccc(S(=O)(=O)CC(=O)c2cc3cc(Br)ccc3oc2=O)cc1,1.7µM*,?,?,11%,-75*,?,10*,4µM*,-26%,28%
CCSc1nnc(-c2ccncc2)o1,1%,1%,-3%,3%,/,11%,/,/,/,/
c1ccc(COC[C@@H]2CO2)cc1,/,/,/,/,/,-1%,/,/,/,/
CN1CCN(CC(=O)Nc2nnc(-c3cccs3)s2)CC1,1%,-26%[57.1 µM],0%,6%[46.1 µM],2,13%,/,/,/,/

# Screens: PubChem BioAssay, National Center for Advancing Translational Sciences (NCATS)
